{
  "source": "PubChem BioAssay AID2284064",
  "about": "(EPA ToxCast)",
  "note": "The source made the active and inactive calls. Rule for the calls: active = hit-call score of the fitted dose curve at least 0.9, where 1 is the maximum; inactive = score below 0.9.",
  "data": [
    {"molecular_target": "human CDK2/CyclinA CMGC Kinase, CDK2 (gene 1017) (UniProt P24941)", "test": "ERF_FR_ENZ_hCDK2: Eurofins (ERF) Enzymatic Radiometric [Km ATP] KinaseProfiler LeadHunter Assay for human CDK2/CyclinA CMGC Kinase", "protocol": "ERF_FR_ENZ_hCDK2 is a biochemical, single-readout assay that uses extracted gene-proteins in a cell-free assay. Measurements were taken 0.5 hour after chemical dosing in a 96-well plate. See CDK2 /CyclinA Human CMGC Kinase Enzymatic LANCE Assay [Km ATP], Cerep.ERF_FR_ENZ_hCDK2 is an assay component calculated from the ERF_FR_ENZ_hCDK2 assay. It is designed to measure enzyme activity using a type of enzyme reporter as detected by fluorescence intensity with LANCE technology.Data from the assay component ERF_FR_ENZ_hCDK2 was analyzed at the assay endpoint, ERF_FR_ENZ_hCDK2, in the positive analysis fitting direction relative to DMSO as the negative control and baseline of activity. Using a type of enzyme reporter, loss-of-signal activity can be used to understand changes in enzymatic activity as they relate to gene CDK2. To generalize the intended target to other relatable targets, this assay endpoint is annotated to the kinase intended target family, where the subfamily is serine/threonine kinase.\nCDK2/cyclinA (h) is incubated with 8 mM MOPS pH 7.0, 0.2 mM EDTA, 0.1 mg/mL histone H1, 10 mM MgAcetate and [gamma-33P]-ATP (specific activity and concentration as required). The reaction is initiated by the addition of the Mg/ATP mix. After incubation for 40 minutes at room temperature, the reaction is stopped by the addition of phosphoric acid to a concentration of 0.5%. […]", "values": [
      {"smiles": "O=C(/C=C/c1ccc(O)cc1)CC(=O)/C=C/c1ccc(O)cc1", "outcome": "inactive"},
      {"smiles": "COc1cc(CCC(=O)CC(=O)CCc2ccc(O)c(OC)c2)ccc1O", "outcome": "inactive"}
    ]}
  ]
}
